# Reference: PubChem BioAssay (Tox21)
# Records with an inconclusive call do not appear. Where a call stands in place of a potency, no number is given. Calls of active or inactive are those of the source. Unless noted, calls follow the shape of the dose curve; as a rule, active = well fitted curve in the direction sought with a large enough effect in the repeat runs; inconclusive = weak or mixed curves; inactive = no such curve, though single readings can be large; an effect the other way counts as inactive or inconclusive.
# How the values were obtained:
# [1] = target: Aryl hydrocarbon receptor (Homo sapiens) (UniProt P35869); experiment: qHTS assay to identify small molecule that activate the aryl hydrocarbon receptor (AhR) signaling pathway (AID 743085); also: nearly all actives have a fitted effect of over 15% in size; also: potency is read from the fitted curve at half-maximal effect;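 as to activation: HG2L7.5c1 human HepG2 liver cells with stably integrated DRE-driven firefly reporter; series mostly up to about 70 µM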
# Chain of Aryl hydrocarbon receptor (Homo sapiens) (P35869 whole entry, looked up): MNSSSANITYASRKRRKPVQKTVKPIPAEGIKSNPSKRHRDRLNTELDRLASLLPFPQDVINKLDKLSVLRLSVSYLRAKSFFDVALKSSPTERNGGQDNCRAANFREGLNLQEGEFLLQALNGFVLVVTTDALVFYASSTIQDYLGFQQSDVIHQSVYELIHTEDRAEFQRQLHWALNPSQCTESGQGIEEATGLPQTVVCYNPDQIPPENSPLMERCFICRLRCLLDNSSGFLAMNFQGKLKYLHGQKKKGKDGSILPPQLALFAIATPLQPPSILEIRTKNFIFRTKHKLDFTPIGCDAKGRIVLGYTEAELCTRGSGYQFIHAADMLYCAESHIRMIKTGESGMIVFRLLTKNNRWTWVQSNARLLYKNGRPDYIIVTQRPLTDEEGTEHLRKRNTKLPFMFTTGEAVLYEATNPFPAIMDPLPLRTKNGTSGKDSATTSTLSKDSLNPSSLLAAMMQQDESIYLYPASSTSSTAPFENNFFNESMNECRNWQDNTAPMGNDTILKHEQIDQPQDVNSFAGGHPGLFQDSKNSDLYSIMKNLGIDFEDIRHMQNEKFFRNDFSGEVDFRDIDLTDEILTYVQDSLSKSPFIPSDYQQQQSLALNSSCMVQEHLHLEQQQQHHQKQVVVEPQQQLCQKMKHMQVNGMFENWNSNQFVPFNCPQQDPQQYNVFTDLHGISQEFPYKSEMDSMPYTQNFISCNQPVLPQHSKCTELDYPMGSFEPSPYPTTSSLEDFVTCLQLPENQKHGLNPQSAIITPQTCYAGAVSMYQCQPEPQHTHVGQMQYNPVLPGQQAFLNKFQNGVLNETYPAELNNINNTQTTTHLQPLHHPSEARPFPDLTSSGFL
# Procedure, shortened: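 Luminescence (ONE-Glo) from a dioxin-responsive-element luciferase reporter in HG2L7.5c1 HepG2 cells after 24 hr compound exposure at 37C; viability measured by CellTiter-Fluor fluorescence beforehand.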
# [2] = qHTS assay to identify small molecule that activate the aryl hydrocarbon receptor (AhR) signaling pathway - cell viability counter screen (AID 743086); also: nearly all actives have a fitted effect of over 45% in size; also: potency is read from the fitted curve at half-maximal effect
# Procedure, shortened: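 Cytotoxicity counter screen: CellTiter-Fluor signal (30 min, 37 C) in 4000 HepG2 cells/well carrying the DRE-luciferase reporter, following 24 h compound exposure at 37 C.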
# [3] = target: Peroxisome proliferator-activated receptor gamma (Homo sapiens) (UniProt P37231); experiment: qHTS assay to identify small molecule antagonists of the peroxisome proliferator-activated receptor gamma (PPARg) signaling pathway (AID 743191; calls by dose curve; also: nearly all actives have a fitted effect of over 30% in size; also: potency is read from the fitted curve at half-maximal effect)
# Chain of Peroxisome proliferator-activated receptor gamma (Homo sapiens) (P37231 whole entry, looked up): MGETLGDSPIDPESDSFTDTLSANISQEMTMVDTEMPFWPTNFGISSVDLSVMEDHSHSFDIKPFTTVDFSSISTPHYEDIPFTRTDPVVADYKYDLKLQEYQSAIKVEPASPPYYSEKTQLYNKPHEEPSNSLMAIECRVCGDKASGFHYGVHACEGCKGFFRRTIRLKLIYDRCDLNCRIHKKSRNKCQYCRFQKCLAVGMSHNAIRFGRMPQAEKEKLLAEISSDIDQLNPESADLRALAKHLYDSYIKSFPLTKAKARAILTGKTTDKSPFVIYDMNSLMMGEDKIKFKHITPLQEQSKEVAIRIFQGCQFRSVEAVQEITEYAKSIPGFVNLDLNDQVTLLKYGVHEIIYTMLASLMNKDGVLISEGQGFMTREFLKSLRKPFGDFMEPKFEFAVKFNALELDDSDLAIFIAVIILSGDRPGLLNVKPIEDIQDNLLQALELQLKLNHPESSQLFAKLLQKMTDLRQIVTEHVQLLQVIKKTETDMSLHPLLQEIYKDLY
# Procedure, shortened: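 Beta-lactamase reporter under UAS control in HEK293H PPARg-bla cells; compound treatment 17 h at 37C. Read-out: fluorescence intensity after 1 h room-temperature incubation with LiveBLAzer B/G FRET substrate.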
# [4] = qHTS assay to identify small molecule antagonists of the peroxisome proliferator-activated receptor gamma (PPARg) signaling pathway - cell viability counter screen (AID 743194); details: Potency: co-treated with 50 nM rosiglitazone unless noted; also: nearly all actives have a fitted effect of over 55% in size; also: potency is read from the fitted curve at half-maximal effect
# Procedure, shortened: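 Viability was measured as CellTiter-Glo luminescence in GeneBLAzer PPARg UAS-bla HEK293H cells. These cells had been exposed 17 h at 37 C to compounds together with rosiglitazone at 50 nM final, with the beta-lactamase readout taken in the same wells.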
# [5] = qHTS assay for small molecule agonists of the antioxidant response element (ARE) signaling pathway (AID 743202; active = well fitted activation curve with a large enough effect in the signal ratio in the repeat runs, not every such curve was filed as active; the % refers to the signal ratio; also: potency is read from the fitted curve at half-maximal effect)
# Procedure, shortened: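 Quantitative high-throughput format in HepG2 cells bearing an integrated ARE-beta-lactamase reporter. Compound exposure lasted 16 h at 37 C, and fluorescence was read 2 h after adding LiveBLAzer B/G substrate at room temperature.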
# [6] = qHTS assay for small molecule agonists of the antioxidant response element (ARE) signaling pathway - cell viability counter screen (AID 743203; calls by dose curve; also: nearly all actives have a fitted effect of over 55% in size)
# Procedure, shortened: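 ARE-bla HepG2 cells were plated, rested 5 h at 37C/5% CO2, then exposed to compounds in DMSO for 16 h. Viability was read as CellTiter-Glo luminescence after 30 min at room temperature, in the same wells as the ARE screen.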
# [7] = qHTS assay for small molecule activators of the heat shock response signaling pathway - cell viability counter screen (AID 743209); also: nearly all actives have a fitted effect of over 50% in size; also: potency is read from the fitted curve at half-maximal effect
# Procedure, shortened: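 HSE-bla HeLa cells plated overnight, then exposed to Tox21 compounds (23 nL in DMSO) for 5 h at 37 C. After the bla reporter read, CellTiter-Glo was added in the same wells and luminescence read after 30 min at room temperature.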
# [8] = target: Peroxisome proliferator-activated receptor gamma (Homo sapiens) (UniProt P37231); experiment: qHTS assay to identify small molecule agonists of the peroxisome proliferator-activated receptor gamma (PPARg) signaling pathway (AID 743094; active = well fitted activation curve with a large enough effect in the signal ratio in the repeat runs, not every such curve was filed as active; the % refers to the signal ratio; also: potency is read from the fitted curve at half-maximal effect)
# Procedure, shortened: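 GeneBLAzer PPARg UAS-bla HEK293H cells were plated, rested 5 h, then exposed to compounds for 17 h at 37C. Beta-lactamase activity was read by LiveBLAzer B/G FRET substrate fluorescence after 1 h at room temperature.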
# [9] = qHTS assay for small molecule activators of the heat shock response signaling pathway (AID 743210; active = well fitted activation curve with a large enough effect in the signal ratio in the repeat runs, with a control signal flat, not every such curve was filed as active; the % refers to the signal ratio;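 also: HeLa cells with beta-lactamase reporter driven by heat shock elements; series mostly up to about 63 µM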)
# Procedure, shortened: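 HeLa HSE-bla cells, overnight plating; cpd in DMSO 5 h, 37 C; LiveBLAzer B/G FRET substrate 2.5 h RT; fluorescence intensity read.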
# [10] = qHTS assay to identify small molecule agonists of the peroxisome proliferator-activated receptor delta (PPARd) signaling pathway - cell viability counter screen (AID 743211); also: nearly all actives have a fitted effect of over 55% in size; also: potency is read from the fitted curve at half-maximal effect
# Procedure, shortened: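 Viability was measured as CellTiter-Glo luminescence (30 min, room temperature) in the same wells as the beta-lactamase readout. GeneBLAzer PPARd UAS-bla HEK293H cells received compound after 5 h plating and were incubated 17 h at 37 C.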
SMILES,Potency [1],Potency [2],Potency [3],Potency [4],Potency [5],Potency [6],Potency [7],Potency [8],Potency [9],Potency [10]
CC1(C)[C@H](C(=O)O[C@H](C#N)c2cccc(Oc3ccccc3)c2)[C@@H]1/C=C(\Cl)C(F)(F)F,inactive,inactive,inactive,inactive,inactive,inactive,inactive,–,–,–
C[C@]12CC[C@H]3[C@@H](CCC4=CC(=O)CC[C@@]43C)[C@@H]1CC[C@@H]2O,inactive,inactive,–,inactive,–,–,inactive,inactive,inactive,inactive
CC(C)CCCCCCCOP(=O)(Oc1ccccc1)Oc1ccccc1,inactive,inactive,–,inactive,–,–,inactive,inactive,inactive,27.7 µM (active)
C=CC(=O)OCCCCOC(=O)C=C,inactive,inactive,–,–,27.3 µM (active),–,5.49 µM (active),9.77 µM (active),–,49 µM (active)
CC(C)[C@H](C(=O)OC(C#N)c1cccc(Oc2ccccc2)c1)c1ccc(OC(F)F)cc1 (stereo partly drawn),inactive,inactive,inactive,inactive,inactive,inactive,inactive,–,–,–
C1CCC2CCCCC2C1 (stereo not drawn),inactive,inactive,–,inactive,–,–,inactive,inactive,inactive,–
CCOP(=S)(OCC)OC(Cl)C(Cl)(Cl)Cl (stereo not drawn),inactive,inactive,–,–,–,–,inactive,inactive,inactive,–
CC(C)CC(C)N (stereo not drawn),inactive,inactive,–,–,inactive,inactive,inactive,inactive,inactive,inactive
CC1(C)CC/C(=C/c2ccc(Cl)cc2)C1(O)Cn1cncn1 (stereo not drawn),8.6 µM (active),inactive,–,inactive,–,–,–,–,–,–
C[C@H]1CC[C@@H]2[C@@H](C)[C@H]3[C@H](C[C@H]4[C@@H]5CC=C6CC(O[C@@H]7O[C@H](CO)[C@H](O)[C@H](O[C@@H]8O[C@H](CO)[C@@H](O)[C@H](O)[C@H]8O)[C@H]7O[C@H]7O[C@@H](C)[C@H](O)[C@@H](O)[C@H]7O)CC[C@]6(C)[C@H]5CC[C@]34C)N2C1 (stereo partly drawn),inactive,inactive,–,8.99 µM (active),–,–,16 µM (active),inactive,–,1.43 µM (active)
O=S(=O)(c1ccc(Cl)cc1)c1ccc(Cl)cc1,inactive,inactive,–,–,–,inactive,inactive,inactive,–,–
CC(C)Oc1cccc(NC(=O)c2ccccc2C(F)(F)F)c1,9.97 µM (active),inactive,–,–,–,inactive,–,inactive,inactive,–
CC(C)OC(=O)C(O)(c1ccc(Cl)cc1)c1ccc(Cl)cc1,inactive,inactive,–,–,inactive,–,inactive,inactive,inactive,–
Cc1cc(C(C)(C)c2cc(C)c(O)c(C)c2)cc(C)c1O,inactive,52.7 µM (active),29.9 µM (active),–,–,–,–,–,inactive,47.4 µM (active)
